Source: PubChem BioAssay (NCI)
This is part of a sample that, as a whole, favours compounds with a hit. Of some 83,000 tested, about 20% had one in any assay.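 The endpoint reported here, percent growth, reads 100 for growth as untreated, 0 for no net growth and -100 for all cells dead.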 Calls of active or inactive are those of the source. The calls were made as follows: active = growth percent below 10; inactive = the rest.

Columns and labels:
Assay in all cases: NCI-60 one-dose screen, 48 h (100 = growth as untreated, 0 = no growth, -100 = all killed)
HCT-15 colon = conditions: 10 µM unless noted
HT29 colon = conditions: 10 µM unless noted
SNB-75 CNS = conditions: 10 µM unless noted
U251 CNS = conditions: 10 µM unless noted
PC-3 prostate = conditions: 10 µM unless noted
SK-MEL-5 melanoma = conditions: 10 µM unless noted
UACC-62 melanoma = conditions: 10 µM unless noted
LOX IMVI melanoma = conditions: 10 µM
SK-MEL-28 melanoma = conditions: 10 µM unless noted

Measured: growth

CC(=O)OC[C@@]1(C)C2CC[C@]3(C)C(CC=C4C5CC(C)(C)CC[C@]5(C(=O)Nc5cccc(C)c5)CC[C@]43C)[C@@]2(C)C[C@@H](OC(C)=O)[C@@H]1OC(C)=O (stereo partly specified)
active: SK-MEL-5 melanoma 3.77%
inactive: HCT-15 colon 30.9% | HT29 colon 25.5% | SNB-75 CNS 67.9% | U251 CNS 40.6% | PC-3 prostate 29.4% | UACC-62 melanoma 45.4% | LOX IMVI melanoma 11.6% | SK-MEL-28 melanoma 62.3%

Cc1ccc(S(=O)(=O)c2nc(S(=O)(=O)c3ccc(C)cc3)c(N3CCC(O)CC3)s2)cc1
inactive: HCT-15 colon 22.9% | HT29 colon 77.8% | SNB-75 CNS 97.5% | U251 CNS 57.7% | PC-3 prostate 56.8% | SK-MEL-5 melanoma 78.1% | UACC-62 melanoma 42% | LOX IMVI melanoma 50.5% | SK-MEL-28 melanoma 81.9%

COc1ccc(-c2ccnc(SCc3cc4cc(Cl)ccc4[nH]c3=O)n2)cc1
inactive: HCT-15 colon 80.8% | HT29 colon 84.7% | PC-3 prostate 29.6% | SK-MEL-5 melanoma 37.4% | UACC-62 melanoma 42.5% | LOX IMVI melanoma 80.9% | SK-MEL-28 melanoma 64.3%
active: SNB-75 CNS -7.9% | U251 CNS 0.922%

COc1ccc(C2(SCCNCc3cc(N(C)C)ccn3)c3ccccc3C=Cc3ccccc32)cc1
active: HCT-15 colon 2.66% | HT29 colon -43% | SNB-75 CNS 9.76% | U251 CNS 0.439% | SK-MEL-5 melanoma -20.3% | LOX IMVI melanoma 2.34%
inactive: PC-3 prostate 13.8% | UACC-62 melanoma 38% | SK-MEL-28 melanoma 29.9%
